PubChem BioAssay (EPA / NIEHS)
Calls of active or inactive are those of the source. How the source made its calls: active means hit-call score of the fitted dose curve at least 0.9, where 1 is the maximum; inactive means score below 0.9.

Assays:
[1] = APR_HepG2_P-H2AX_72hr: Apredica 72-hour HepG2 Assay for H2AX Phosphorylation (AID 2282916); conditions: imaging, actives raise or lower the signal;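 further: phospho-histone H2A.x immunostain intensity per cell marking DNA damage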
Summary of the method: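 HepG2; cpd 0.39–200 uM ×10 conc, duplicates; 0.5% DMSO; 72 hr. Fix 3.7% formaldehyde 30 min RT, 0.5% Triton X-100 10 min. Anti-phospho-H2A.x 1:200 + Hoechst 2 ug/mL, 60 min RT; ArrayScan imaging.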

[2] = APR_HepG2_MitoMembPot_72hr: Apredica 72-hour HepG2 Assay for Mitochondrial Membrane Potential (AID 2282917); conditions: imaging, actives raise or lower the signal
Summary of the method: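 HepG2 cells exposed 72 h to compounds at 0.39–200 uM (0.5% v/v DMSO, duplicates); MitoTracker Red CMXRos 250 nM loaded 30 min before 3.7% formaldehyde fixation, imaged by HCS fluorescence. Bidirectional fit versus DMSO.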

[3] = APR_HepG2_MitoticArrest_72hr: Apredica 72-hour HepG2 Assay for Mitotic Arrest (AID 2282918); conditions: high-content imaging, actives raise or lower the signal
Summary of the method: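 High-content imaging of fixed human HepG2 cells after 72 h compound exposure (0.39–200 uM, duplicates, 0.5% DMSO); mitotic arrest scored from phospho-histone H3 and nuclear Hoechst staining relative to DMSO.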

[4] = APR_HepG2_MicrotubuleCSK_72hr: Apredica 72-hour HepG2 Assay for Microtubule CSK Stabilty (AID 2282919); conditions: HepG2 microtubule cytoskeleton, high-content imaging, actives raise or lower the signal
Summary of the method: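 HepG2 human liver cells were dosed for 72 h at ten concentrations from 0.39 to 200 uM in duplicate (0.5% v/v DMSO final). Fixed, permeabilized cells were immunostained for alpha-tubulin (Cy5) with a Hoechst counterstain and imaged at 20x.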

[5] = APR_HepG2_P-H2AX_24hr: Apredica 24-hour HepG2 Assay for H2AX Phosphorylation (AID 2282920); conditions: high-content imaging, actives raise or lower the signal
Summary of the method: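 High-content imaging of phospho-histone H2A.x immunofluorescence, nuclei counterstained with Hoechst 33342, in fixed HepG2 cells. Compounds ran 0.39–200 uM in duplicate for 24 h, final DMSO 0.5%. Signal change fitted both directions against DMSO.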

[6] = APR_HepG2_StressKinase_72hr: Apredica 72-hour HepG2 Assay for Stress Kinase (AID 2282921); conditions: HepG2 stress kinase (phospho-c-Jun) imaging, actives raise or lower the signal
Summary of the method: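 Dose 0.39–200 uM (10 pts, duplicate), 0.5% DMSO; 72 h; fix 3.7% formaldehyde 30 min RT; Triton permeabilize; anti-phospho-c-Jun/Cy3 + Hoechst 60 min RT; image 20x; fit gain/loss vs DMSO.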

[7] = APR_HepG2_StressKinase_24hr: Apredica 24-hour HepG2 Assay for Stress Kinase (AID 2282922); conditions: HepG2 stress kinase (phospho-c-Jun) imaging, actives raise or lower the signal
Summary of the method: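 HepG2 cells exposed 24 hr to compound at 0.39–200 uM (10 concentrations, duplicate), 0.5% v/v DMSO final. Fixed in 3.7% formaldehyde, permeabilized with Triton X-100, immunolabeled for phospho-c-Jun with Hoechst 33342; HCS fluorescence imaging, bidirectional fit versus DMSO.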

[8] = APR_HepG2_p53Act_72hr: Apredica 72-hour HepG2 Assay for p53 Activation (AID 2282923); conditions: high-content imaging, actives raise or lower the signal;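 further: average cellular p53 protein immunofluorescence intensity in HepG2 cells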
Summary of the method: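 10-pt conc. 0.39–200 uM, duplicate, 0.5% DMSO; 72 hr exposure; 3.7% formaldehyde fix, 0.5% Triton perm; sheep anti-p53/Cy5 + Hoechst; ArrayScan 20x, 6 images/well; gain/loss fit vs DMSO.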

[9] = APR_HepG2_MitoMass_72hr: Apredica 72-hour HepG2 Assay for Mitochondrial Mass (AID 2282924); conditions: high-content imaging, actives raise or lower the signal;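 further: MitoTracker Red CMXRos stain intensity per cell imaged as mitochondrial mass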
Summary of the method: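 HepG2 cells were exposed for 72 hr to compounds at 0.39–200 uM (ten concentrations, duplicate, 0.5% v/v DMSO final). Live cells were stained with 250 nM MitoTracker Red CMXRos for 30 min, then fixed in 3.7% formaldehyde and imaged by HCS fluorescence.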

[10] = APR_HepG2_NuclearSize_72hr: Apredica 72-hour HepG2 Assay for Nuclear Size (AID 2282925); conditions: high-content imaging, actives raise or lower the signal
Summary of the method: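 HepG2 cells were exposed to compounds at ten concentrations from 0.39 to 200 uM (duplicate, 0.5% DMSO final) for 72 hr. After fixation in 3.7% formaldehyde, nuclei were stained with Hoechst 33342 (2 ug/mL) and imaged at 20x.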

[11] = ATG_CRE_CIS: Attagene CIS-FACTORIAL HepG2 Assay for human cAMP Responsive Element (CRE) binding protein 3 (AID 2282926); conditions: HepG2 CRE cis-reporter, Attagene multiplexed mRNA; actives raise or lower the signal
Summary of the method: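 Multiplexed transcription-unit reporters transfected into HepG2; 24 h dosing; RT-PCR/capillary electrophoresis fluorescence read-out; bidirectional fit vs DMSO.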

[12] = biological target: CCAAT/enhancer-binding protein beta (Homo sapiens) (UniProt P17676); test: ATG_C_EBP_CIS: Attagene CIS-FACTORIAL HepG2 Assay for human CCAAT/Enhancer Binding Protein (C/EBP) beta (AID 2282927); conditions: HepG2 Attagene cis-factorial transcription factor reporter; actives raise or lower the signal
Summary of the method: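 Chemical-treated HepG2 cells (24 h) bearing cis-regulated reporter constructs were processed for total RNA, then reverse transcription, PCR amplification, fluorescent primer extension and fragment analysis; gain- and loss-of-signal were fitted against DMSO.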

[13] = ATG_CMV_CIS: Attagene CIS-FACTORIAL HepG2 Assay for human CMV (Internal Marker) (AID 2282928); conditions: HepG2 CMV promoter reporter, transcription factor profiling; actives raise or lower the signal;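 further: endpoint acts as a background internal control marker rather than a target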
Summary of the method: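 Endogenous transcription factor activity read in HepG2 via transfected cis-promoter reporter units. After 24 h dosing, reporter mRNA measured by RT-PCR/capillary electrophoresis; gain or loss of signal fit relative to DMSO.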

[14] = ATG_DR4_LXR_CIS: Attagene CIS-FACTORIAL HepG2 Assay for human Liver X Receptor (LXR), DR4 submotif (AID 2282929); conditions: HepG2 Attagene DR4 cis-reporter, mRNA transcription; actives raise or lower the signal
Summary of the method: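 Transiently transfected HepG2 liver cells; cis-regulated reporters; 24 h dosing. RT-PCR plus CE read-out of reporter mRNA. DMSO baseline, bidirectional curve fitting.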

[15] = biological target: Aryl hydrocarbon receptor (Homo sapiens) (UniProt P35869); test: ATG_Ahr_CIS: Attagene CIS-FACTORIAL HepG2 Assay for human Aryl Hydrocarbon Receptor (Ahr) (AID 2282930); conditions: HepG2 AhR cis-factorial reporter transcription; actives raise or lower the signal
Summary of the method: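 Following 24 h of chemical dosing, transfected HepG2 liver cells with cis-driven reporter units were lysed for RNA; reporter mRNA was quantified via RT-PCR and capillary electrophoresis, and responses fitted bidirectionally from DMSO.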

[16] = ATG_AP_2_CIS: Attagene CIS-FACTORIAL HepG2 Assay for human Activator Protein 2 (AP-2) (AID 2282932); conditions: HepG2 AP-2 cis-reporter, Attagene transcription factor profiling; actives raise or lower the signal
Summary of the method: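 Bidirectional curve fitting against DMSO was applied to reporter mRNA signals from HepG2 cells 24 h after dosing. Cis-promoter reporter units, transiently transfected, were read by RT-PCR plus capillary electrophoresis.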

[17] = ATG_BRE_CIS: Attagene CIS-FACTORIAL HepG2 Assay for human Bone Morphogenetic Protein (BMP) Response Element (BRE) (AID 2282933); conditions: HepG2 BMP response element reporter, Attagene transcription factor profiling; actives raise or lower the signal
Summary of the method: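 After a 24 h chemical treatment, transiently transfected HepG2 cells were lysed for RNA; reporter transcripts were quantified by fluorescent RT-PCR and capillary electrophoresis, normalised to DMSO.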

[18] = biological target: Retinoic acid receptor alpha (Homo sapiens) (UniProt P10276); test: ATG_DR5_RAR_CIS: Attagene CIS-FACTORIAL HepG2 Assay for human Retinoic Acid Receptor Alpha (RARE), DR5 submotif (AID 2282934); conditions: HepG2 Attagene cis-factorial RARE DR5 reporter, mRNA; actives raise or lower the signal;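 on AC50: reporter responds to endogenous RAR alpha beta and gamma in HepG2 not RARA alone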
Summary of the method: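 Transfected HepG2 reporter cells are exposed to chemicals for 24 h. Then RNA is extracted and the DR5 element reporter transcript is measured by RT-PCR and capillary electrophoresis, with bidirectional curve fitting relative to DMSO.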

[19] = biological target: Transcription factor E2F1 (Homo sapiens) (UniProt Q01094); test: ATG_E2F_CIS: Attagene CIS-FACTORIAL HepG2 Assay for human E2F Transcription Factor 1 (AID 2282935); conditions: HepG2 Attagene cis-reporter, E2F reporter RNA transcripts; actives raise or lower the signal
Summary of the method: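 Multiplexed cis-reporter assay: HepG2, transient transfection, 24 h dosing, mRNA quantitation by labeled RT-PCR and CE.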

Measured: AC50

Chain of Transcription factor E2F1 (Homo sapiens) (Q01094 whole entry, looked up): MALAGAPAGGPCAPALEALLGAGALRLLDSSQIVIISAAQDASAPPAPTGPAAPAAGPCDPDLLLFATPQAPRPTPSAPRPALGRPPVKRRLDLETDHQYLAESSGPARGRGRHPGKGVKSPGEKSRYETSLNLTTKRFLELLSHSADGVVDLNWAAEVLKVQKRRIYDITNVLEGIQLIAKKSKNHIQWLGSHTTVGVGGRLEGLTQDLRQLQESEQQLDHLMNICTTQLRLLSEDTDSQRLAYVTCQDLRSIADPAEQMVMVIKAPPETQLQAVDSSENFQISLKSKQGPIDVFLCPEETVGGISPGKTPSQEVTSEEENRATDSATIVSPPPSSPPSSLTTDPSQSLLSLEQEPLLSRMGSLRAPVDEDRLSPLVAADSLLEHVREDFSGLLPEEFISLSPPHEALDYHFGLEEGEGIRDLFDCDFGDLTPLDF
Chain of Aryl hydrocarbon receptor (Homo sapiens) (P35869 whole entry, looked up): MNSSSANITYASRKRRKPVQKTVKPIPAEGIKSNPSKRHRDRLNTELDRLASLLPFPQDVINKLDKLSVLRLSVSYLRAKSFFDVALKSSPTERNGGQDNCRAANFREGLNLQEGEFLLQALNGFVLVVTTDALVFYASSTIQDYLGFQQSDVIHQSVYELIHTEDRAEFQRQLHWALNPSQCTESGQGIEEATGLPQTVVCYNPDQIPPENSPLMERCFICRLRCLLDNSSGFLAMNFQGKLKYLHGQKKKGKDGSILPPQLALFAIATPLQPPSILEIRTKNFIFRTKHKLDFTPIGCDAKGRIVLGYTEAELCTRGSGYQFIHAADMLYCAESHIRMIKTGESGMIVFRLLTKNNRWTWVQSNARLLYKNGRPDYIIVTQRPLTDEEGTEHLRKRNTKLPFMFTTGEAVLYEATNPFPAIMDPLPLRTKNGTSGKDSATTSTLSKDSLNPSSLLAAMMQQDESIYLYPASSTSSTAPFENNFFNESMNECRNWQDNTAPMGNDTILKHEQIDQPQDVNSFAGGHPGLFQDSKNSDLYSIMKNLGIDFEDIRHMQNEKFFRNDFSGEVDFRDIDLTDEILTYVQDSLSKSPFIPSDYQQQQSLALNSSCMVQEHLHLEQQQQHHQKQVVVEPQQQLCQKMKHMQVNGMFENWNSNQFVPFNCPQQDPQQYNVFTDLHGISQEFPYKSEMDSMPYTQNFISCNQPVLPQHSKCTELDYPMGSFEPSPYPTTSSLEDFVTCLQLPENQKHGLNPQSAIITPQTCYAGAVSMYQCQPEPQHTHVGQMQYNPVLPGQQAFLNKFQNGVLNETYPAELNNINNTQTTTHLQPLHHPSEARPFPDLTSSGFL
Chain of Retinoic acid receptor alpha (Homo sapiens) (P10276 whole entry, looked up): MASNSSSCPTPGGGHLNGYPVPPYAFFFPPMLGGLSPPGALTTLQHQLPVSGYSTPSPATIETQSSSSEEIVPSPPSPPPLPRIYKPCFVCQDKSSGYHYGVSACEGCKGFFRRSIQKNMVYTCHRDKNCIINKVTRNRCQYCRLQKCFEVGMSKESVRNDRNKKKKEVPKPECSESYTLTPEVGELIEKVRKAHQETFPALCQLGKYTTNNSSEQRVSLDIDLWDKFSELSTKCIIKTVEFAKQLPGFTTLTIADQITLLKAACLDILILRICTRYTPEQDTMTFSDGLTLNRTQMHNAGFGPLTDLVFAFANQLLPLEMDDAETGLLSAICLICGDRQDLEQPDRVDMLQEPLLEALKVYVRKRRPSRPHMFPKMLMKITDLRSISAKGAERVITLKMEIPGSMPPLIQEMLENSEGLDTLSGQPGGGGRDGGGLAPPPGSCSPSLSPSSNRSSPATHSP
Chain of CCAAT/enhancer-binding protein beta (Homo sapiens) (P17676 whole entry, looked up, the tested form may be a part): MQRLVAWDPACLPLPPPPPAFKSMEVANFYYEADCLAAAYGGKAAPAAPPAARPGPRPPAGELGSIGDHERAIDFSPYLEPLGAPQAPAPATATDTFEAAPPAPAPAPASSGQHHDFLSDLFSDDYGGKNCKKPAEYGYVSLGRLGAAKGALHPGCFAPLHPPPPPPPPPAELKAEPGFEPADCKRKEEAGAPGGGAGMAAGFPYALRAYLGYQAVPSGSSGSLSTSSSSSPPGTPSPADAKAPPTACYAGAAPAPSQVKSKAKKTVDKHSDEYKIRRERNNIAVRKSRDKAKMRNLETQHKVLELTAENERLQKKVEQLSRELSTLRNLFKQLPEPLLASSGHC

CCOCCOC(C)=O
inactive: all assays above

ClC1=C(Cl)[C@]2(Cl)[C@@H]3[C@@H]4C[C@@H]([C@H]5O[C@@H]45)[C@@H]3[C@@]1(Cl)C2(Cl)Cl
active: [1] 41 µM | [3] 32.6 µM | [14] 16.7 µM | [18] 0.571 µM
inactive: all other assays above

Cc1cc(O)ccc1Cl
inactive: all assays above

CC(C)C(=O)OCC(C)(C)C(OC(=O)C(C)C)C(C)C (stereo unspecified)
active: [15] 69 µM
inactive: all other assays above
